# Bioassay records from PubChem BioAssay.
# CYP2C9 act = human CYP2C9 activators, primary screen, biochemical, luminescence; Cytochrome P450 2C9 (Homo sapiens), P11712; recombinant CYP2C9, luciferin-H conversion; stronger effect = higher value; factor 1 = untreated enzyme, 0 = blocked; activation factor at 5 µM; 96,000 tested, 1.4% active;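 active = activation factor of 2 or more for CYP2C9 at a 5 µM dose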;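 note: 0 = sulfaphenazole-blocked wells and 1 = vehicle-only wells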
# Target sequence (P11712 whole entry, looked up): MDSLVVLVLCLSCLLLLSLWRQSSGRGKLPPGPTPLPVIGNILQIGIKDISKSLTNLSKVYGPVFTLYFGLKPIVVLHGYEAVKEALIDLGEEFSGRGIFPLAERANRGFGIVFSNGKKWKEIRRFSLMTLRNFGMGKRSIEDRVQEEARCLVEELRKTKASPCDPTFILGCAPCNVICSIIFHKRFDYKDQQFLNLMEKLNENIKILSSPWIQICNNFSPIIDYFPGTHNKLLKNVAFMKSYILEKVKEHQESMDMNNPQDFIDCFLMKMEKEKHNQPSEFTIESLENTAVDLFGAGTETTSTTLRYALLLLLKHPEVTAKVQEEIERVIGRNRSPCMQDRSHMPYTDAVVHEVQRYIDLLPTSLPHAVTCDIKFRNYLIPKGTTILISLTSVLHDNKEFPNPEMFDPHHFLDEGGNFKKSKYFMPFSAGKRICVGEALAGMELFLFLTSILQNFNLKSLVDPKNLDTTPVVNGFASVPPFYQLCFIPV
# PostGolgi ctrl = growth inhibition of yeast control strain, primary screen, counter-screen for post-Golgi transport modulator project; efflux-deficient yeast background strain, growth absorbance A615, 16 h; inhibition, % at 10 µM; 98,000 tested, 5% active; AID 738, 2007
# CYP2C19 inhib = blockers of cytochrome P450 2C19 activity – biochemical, luminescence, ADME assay, primary screen | AID 778, 2007 | inhibition, % at 5 µM | P33261 | CYP2C19 Supersomes, luciferin-H EGE luminescence, 30 min | 96,000 tested, 21% active;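 active = CYP2C19 inhibition above a set limit at 5 µM in the primary screen, cut at about 50% in these data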;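 note: plate controls were negative control wells for no effect and 2.5 mM tranylcypromine positive control for full effect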
# CYP2C19 act = human CYP2C19 activators, primary screen, biochemical, luminescence; recombinant CYP2C19, luciferin-H EGE luminescence; stronger effect = higher value; 0 = fully inhibited enzyme, 1 = untreated enzyme; Cytochrome P450 2C19 (Homo sapiens), P33261; 96,000 tested, under 10 active; activation factor at 5 µM;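 active = activation factor of at least 2 at 5 µM in the primary screen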;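 note: 0 = wells with 2.5 mM tranylcypromine and 1 = vehicle-only wells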
# PostGolgi yeast = phenotypic screen on post-Golgi transport, primary screen. post-Golgi transport phenotypic cell assay. inhibition, % at 10 µM. 98,000 tested, 0.9% active. AID 739, 2007;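 note: yeast cells grown in 1536-well plates; yeast grown about 18 h at 30C before absorbance read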
# CYP2C9 inhib = blockers of cytochrome P450 2C9 activity – biochemical, luminescence, ADME assay, primary screen; P11712; CYP2C9 Supersomes, luciferin-H conversion; inhibition, % at 5 µM; 96,000 tested, 20% active; AID 777, 2007;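 active = blocking of liver enzyme CYP2C9 beyond about 50% at 5 µM, limit read from the data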
# * = called active by the depositor; . = no result shown. Sampled rows, rich in hits. Any-hit rate of the full collection: about 32%. Cut-off read from the data, not from the text of the source, unless noted: active = inhibition above about 30%; inactive = the rest.
SMILES,CYP2C9 act,PostGolgi ctrl,CYP2C19 inhib,CYP2C19 act,PostGolgi yeast,CYP2C9 inhib
Cc1ccc(CNC(=O)Nc2cccs2)cc1,0.9,10,51*,0.5,-2,10
CCCCNS(=O)(=O)c1ccc(OC)c2ncccc12,1.2,10,20,0.8,6,-23
CCOC(=O)C1=C(C)Nc2nnnn2C1c1c[nH]c2ccccc12 (stereo not given),0.2,.,90*,0.1,.,84*
Cn1c(=O)c2c(ncn2Cc2ccc(Cl)c(Cl)c2)n(C)c1=O,0.4,11,92*,0.1,3,61*
CCOC(=O)CNc1c(-c2ccc(O)cc2)nc2ccccn12,1.1,6,-5,1.1,3,-6
COc1ccc(C2Nc3ccccc3C(=O)N2O)cc1OC (stereo not given),0.9,28,23,0.8,0,9
COc1cccc(NC(=O)N(CCCN2CCOCC2)C(C)c2cc3cccc(OC)c3o2)c1 (stereo not given),0.3,5,66*,0.3,0,67*
COc1ccc(NC(=O)COC(=O)[C@@H]2CCCN2C(=O)c2cccs2)cc1,0.4,-2,46,0.5,-12,60*
Cn1ncc2nnn(-c3ccccc3)c(=O)c21,1.1,14,-10,1.1,25,-12
CCOC(=O)N1CCN(C(=O)c2csc3c2CCCCC3)CC1,0.2,4,55*,0.4,-8,76*
Cn1c(=NC(=O)CN2C(=O)C3CC=CCC3C2=O)sc2ccccc21 (stereo not given),0.7,11,34,0.7,-3,34
CCOC(=O)N1CCN(C(=O)C(NC(=O)c2ccc(CC)cc2)C(C)C)CC1 (stereo not given),1.1,-6,-16,1.2,27,-7
C=CCOC(=O)C1=C(C)OC(N)=C(C#N)C1c1ccc2c(c1)OCO2 (stereo not given),0,3,100*,0,1,98*
CC1CCN(C(c2cccs2)c2nnnn2Cc2ccccc2)CC1 (stereo not given),0.6,25,88*,0.1,-3,36
CCOc1ccc(N/C=C/C(=O)c2ccc(OC)cc2)c([N+](=O)[O-])c1,3*,-14,26,0.7,12,-200
Cc1cc(/C=N/NC(=O)Cn2c3ccccc3c(=O)c3ccccc32)c(C)n1-c1ccccc1,0.7,15,9,0.9,-7,31
COc1ccc(Cl)cc1S(=O)(=O)n1nnc2ccccc21,1.1,16,-1,1,-10,-9
COC(=O)COc1ccc(S(=O)(=O)Nc2ccc3c(c2)OCCO3)cc1Cl,0.1,1,98*,0,-3,92*
Nc1c(Nc2ccccc2)c2ccccc2oc1=O,0.2,9,95*,0.1,-5,80*
CCCCCn1c(=NC(C)=O)c(C#N)cc2c(=O)n3ccccc3nc21,0.9,0,28,0.7,-2,10
CC1CCCCN1c1nnc(NC(=O)c2cc(-c3ccc(Br)cc3)on2)s1 (stereo not given),0.4,46*,16,0.8,3,62*
CC(OC(=O)CCc1nc2ccccc2[nH]c1=O)C(=O)c1ccccc1 (stereo not given),0.3,-3,96*,0,3,67*
CCOC(=O)C1C(=O)NC(SCC(N)=O)=C(C#N)C1c1ccccc1OCC (stereo not given),0.6,12,76*,0.2,7,42
Cc1cc(C)nc(NS(=O)(=O)c2ccc(NC(=O)CCCN3C(=O)c4ccccc4C3=O)cc2)n1,0.7,.,28,0.7,.,33
CC(NC(=O)Cn1nc(C(F)(F)F)c2c1CCC2)c1ccccc1 (stereo not given),1.5,11,28,0.7,4,-48
SMILES,CYP2C9 act,PostGolgi ctrl,CYP2C19 inhib,CYP2C19 act,PostGolgi yeast,CYP2C9 inhib
Cc1ccc(-n2c(SCC(=O)OC(C)C)nnc2-c2ccncc2)cc1,.,19,.,.,5,.
O=C(OCN1C(=O)c2ccccc2C1=O)c1ccco1,1.1,12,4,1,2,-6
COc1ccc(C(OC(=O)c2ccco2)C(=O)NCC2CCCO2)cc1 (stereo not given),0.8,-3,40,0.6,-7,21
COc1ccc(C(=O)N(Cc2ccccc2)Cc2cc3cc4c(cc3[nH]c2=O)OCCO4)cc1,0.9,23,-10,1.1,-1,7
Cn1cc(SCC(=O)O)c2ccccc21,1,0,3,1,-2,3
CCN1C=C(Cc2ccccc2C)C2=C(C1)C(c1ccccc1C)C(C#N)=C(N)O2 (stereo not given),0,3,85*,0.1,-3,99*
CCOC(=O)N/C(N)=N/c1nc2ccccc2s1,1,33*,26,0.7,-26,-3
Cn1nc(C(=O)NCCN2CCOCC2)c2ccccc2c1=O,1,11,4,1,10,3
CSC(=NC#N)N1CCN(c2ccccc2)CC1,1,2,51*,0.5,1,-4
O=C(Nc1cccc(C(=O)O)c1)/C(=C\c1ccccc1)NC(=O)c1ccccc1Cl,1.1,7,-19,1.2,3,-6
Cc1ccccc1Cc1c(C)nc2c(C(=O)NCc3ccc4c(c3)OCO4)cnn2c1C,0.8,20,9,0.9,-2,15
Cc1csc(NC(=O)c2cccs2)n1,0.5,2,94*,0.1,0,54*
Cc1cc(C)c(S(=O)(=O)N2CCC(C(=O)NCc3ccco3)CC2)c(C)c1,2.8*,5,21,0.8,2,-179
Cc1ccc(-c2cn(S(=O)(=O)c3cccc4nsnc34)nc2N)cc1,0.3,23,89*,0.1,48*,69*
COc1ccccc1Nc1nc2ccccc2n1C,.,-3,.,.,6,.
COc1ccc(-c2nc(-c3ccncc3)no2)cc1OC,0.4,3,88*,0.1,-3,60*
Cc1ccc(C)c(-n2c(Cc3cc(=O)[nH]c(=O)[nH]3)nnc2SCC(=O)NCC2CCCO2)c1 (stereo not given),0.9,2,-10,1.1,-2,9
Cc1cc(O)c(C(C[N+](=O)[O-])c2ccc(Cl)cc2Cl)c(=O)o1 (stereo not given),0,27,77*,0.2,9,98*
CC(C)CNC(=O)c1cccc(NC(=O)C2CCCO2)c1 (stereo not given),0.9,-6,2,1,1,14
COc1cc(C(c2c(C)[nH][nH]c2=O)c2c(C)[nH][nH]c2=O)ccc1OS(=O)(=O)c1ccccc1,0.6,-1,23,0.8,2,37
CC(C)(C)OC(=O)NNC(=S)NCc1ccc(Cl)cc1,0.4,6,57*,0.4,2,55*
Brc1cccc(-c2nnc3sc(CN4CCC5(CC4)OCCO5)cn23)c1,0.9,2,6,0.9,-1,14
